This is an account of results in the supplement of paper PMC6522484.

Structures are written as SMILES. ± gives the standard deviation of the averaged measurements.

Assay [1] deals with DLD1. Briefly: cell viability (CellTiter-Glo) relative to plate median (fraction of plate median); higher = more viable cells. Particulars: 5 µM; treatment time 24 h; reporter: 7TFP. Summed up:
(§1)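 On parallel plates, a Tecan F500 reader recorded either firefly luciferase or CellTiterGlo luminescence. The plates held colorectal cancer cells stably transduced with lentiviral TCF/Wnt firefly luciferase reporters (7TFP or TCF4/Wnt), seeded in 384-well format and treated 24 h later with library compounds at a final 5 µM for 24 h. Per-well signals were normalised to the plate median (webcellHTS2, additive, no log transformation), and two independent replicates were averaged.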
On the technique in general: Cellular ATP, detected with luciferase, serves as a proxy for viable cell number.

For assay [2], the system named is HCT116. The description is as above. The conditions noted are these: 5 µM; treatment time 24 h; reporter: TCF4/Wnt. In a few lines: as §1
The test system of assay [3] is SW480. The assay is described as above. Particulars: 5 µM; treatment time 24 h; reporter: 7TFP. In a few lines:
as §1

Assay [4] has as its system DLD1. Briefly: TCF/Wnt firefly luciferase reporter signal relative to plate median (fraction of plate median); higher = higher Wnt reporter signal. Particulars: 5 µM; treatment time 24 h; reporter: 7TFP. Summed up: as §1
In general terms: A reporter such as luciferase makes a cellular process visible.

Assay [5] concerns SW480. The assay is described as above. The conditions noted are these: 5 µM; treatment time 24 h; reporter: 7TFP. In a few lines:
as §1

Take `Nc1ccc(S(=O)(=O)NC(=O)c2ccccc2)cc1`: the figures for the cell viability in assay [1], in assay [2] and in assay [3] were 1.07 ± 0.12, 0.954 ± 0.12 and 1.11 ± 0.064, respectively. Further, the results for the “TCF/Wnt firefly luciferase reporter signal” value in assay [4] and in assay [5] were 0.875 ± 0.15 and 1.02 ± 0.014, respectively.
For `CO/N=C1\C[C@]2(C[C@@H]3C[C@@H](C/C=C(\C)C[C@@H](C)/C=C/C=C4\CO[C@@H]5[C@H](O)C(C)=C[C@@H](C(=O)O3)[C@]45O)O2)O[C@H](/C(C)=C/C(C)C)[C@H]1C` the same measures were 0.891 ± 0.0092, 0.921 ± 0.019, 0.896 ± 0.042, 0.939 ± 0.24 and 0.932 ± 0.11.
As to `CN1C(=O)CC[C@H]1c1cccnc1`, the cell viability in assay [1] stood at 1.03 ± 0.035; in assay [2] it was 1.1 ± 0.078; in assay [3] it was 1.07 ± 0.014. Also, the entries for the “TCF/Wnt firefly luciferase reporter signal” value in assay [4] and in assay [5] were 1.06 ± 0.057 and 0.94 ± 0.073, respectively.
In the same order, the values of `O=c1[nH]cnc2nc[nH]c12` are 0.987 ± 0.061, 1.04, 0.913 ± 0.044, 0.969 ± 0.043 and 1.
For `CC(C)(Sc1cc(C(C)(C)C)c(O)c(C(C)(C)C)c1)Sc1cc(C(C)(C)C)c(O)c(C(C)(C)C)c1` the same measures were 0.947 ± 0.034, 0.987 ± 0.061, 0.955 ± 0.028, 1.01 ± 0.035 and 1.035 ± 0.0071.
For `C[N+]1(C)[C@@H]2CC[C@H]1C[C@@H](OC(=O)C(O)c1ccccc1)C2` (stereo not given in full) the same measures were 1.08 ± 0.035, 0.941 ± 0.079, 1.085 ± 0.0071, 1.1 ± 0.042 and 1.01 ± 0.15.
Turning to `Oc1ccc2c(c1)OC[C@]1(O)Cc3cc(O)c(O)cc3[C@H]21`, the cell viability in assay [1] stood at 1.01 ± 0.044; in assay [2] it was 0.929 ± 0.085; in assay [3], 0.936 ± 0.0014. Also, the “TCF/Wnt firefly luciferase reporter signal” value in assay [4] is 1.15 ± 0.11; in assay [5] it was 0.909 ± 0.024.
For `COC(=O)/C=C/C(C)=C\C=C\C(C)=C\C=C\C=C(C)\C=C\C=C(C)\C=C\C(=O)O` the same measures were 1.05 ± 0.057, 1.05 ± 0.028, 0.968 ± 0.046, 0.981 ± 0.042 and 0.997 ± 0.047.
`COc1ccc(C(=O)CC(=O)c2ccc(C(C)(C)C)cc2)cc1`: the cell viability is 0.879 ± 0.2 in assay [1], 0.904 ± 0.032 in assay [2] and 1.01 ± 0.021 in assay [3]. The “TCF/Wnt firefly luciferase reporter signal” value was 1 ± 0.098 in assay [4] and 1.04 ± 0.18 in assay [5].
For `O=C1c2ccccc2C(=O)c2c(O)c(O)cc(O)c21` the same measures were 1.02 ± 0.052, 0.96 ± 0.14, 1.09 ± 0.092, 1.17 ± 0.028 and 0.873 ± 0.044.
Turning to `CCCCCCCCCc1ccc(OCCOCCOCCOCCOCCOCCOCCOCCOCCO)cc1`, the cell viability in assay [1] was 0.985 ± 0.064; in assay [2], 0.947 ± 0.036; in assay [3] it was 0.998 ± 0.032. Further, the entries for the “TCF/Wnt firefly luciferase reporter signal” value in assay [4] and in assay [5] were 1 ± 0.18 and 0.904 ± 0.088, respectively.
For `CCOC(=O)[C@H](CCc1ccccc1)N[C@@H](C)C(=O)N1[C@H](C(=O)O)C[C@H]2CCCC[C@@H]21` the same measures were 0.923 ± 0.14, 1.02 ± 0.068, 0.98 ± 0.026, 0.912 ± 0.052 and 0.974 ± 0.093.
With `CC(Cc1cccc(C(F)(F)F)c1)NCCOC(=O)c1ccccc1` (stereo not given), the values for the cell viability in assay [1], in assay [2] and in assay [3] were 0.984 ± 0.023, 0.993 ± 0.011 and 0.955 ± 0.032, respectively. Also, the “TCF/Wnt firefly luciferase reporter signal” value was 1.22 ± 0.057 in assay [4] and 1.14 ± 0.021 in assay [5].
As to `CCC(=O)NCC[C@@H]1CCc2ccc3c(c21)CCO3`, the cell viability was 1.04 ± 0.021 in assay [1], 1.15 ± 0.092 in assay [2] and 1.06 ± 0.028 in assay [3]. Besides, the “TCF/Wnt firefly luciferase reporter signal” value in assay [4] amounted to 0.827 ± 0.037; in assay [5], 0.91 ± 0.023.
In the same order, the values of `COc1cc(OC)c2c(=O)c(-c3ccc4c(c3)OCO4)coc2c1` are 0.9395 ± 0.00071, 1 ± 0.16, 0.9755 ± 0.005, 1.02 ± 0.066 and 1.02 ± 0.028.
For `NC(=O)NC1NC(=O)NC1=O` (stereo not given) the same measures were 1.03 ± 0.014, 1.09 ± 0.057, 1.01 ± 0.03, 1.02 ± 0.15 and 1.055 ± 0.0071.
In the same order, the values of `CC(C)COCC(CN(Cc1ccccc1)c1ccccc1)N1CCCC1` (stereo not given) are 1.06 ± 0.088, 1 ± 0.064, 1.02 ± 0.06, 0.901 ± 0.084 and 0.937 ± 0.085.
For `O=c1c(O)c(-c2ccc(O)c(O)c2)oc2cc(O)cc(O)c12`, the cell viability in assay [1] is 0.9445 ± 0.00071; in assay [2], 0.9265 ± 0.0021; in assay [3] it was 1 ± 0.036. The “TCF/Wnt firefly luciferase reporter signal” value in assay [4] stood at 0.936 ± 0.062; in assay [5], 0.983 ± 0.067.
For `CCC/C=C1\OC(=O)C2=C1CCC=C2` the same measures were 0.992 ± 0.083, 0.973 ± 0.0028, 0.9545 ± 0.00071, 0.948 ± 0.1 and 0.967 ± 0.061.
`O=c1oc2c(O)c(O)cc3c(=O)oc4c(O)c(O)cc1c4c23`: the values for the cell viability in assay [1], in assay [2] and in assay [3] were 1.03 ± 0.028, 1.125 ± 0.0071 and 1.11 ± 0.028, respectively. The “TCF/Wnt firefly luciferase reporter signal” value was determined as 0.971 ± 0.055 in assay [4] and 1.045 ± 0.0071 in assay [5].
As for `O=C(O)C(S)C(S)C(=O)O` (stereo not given), the figures for the cell viability in assay [1], in assay [2] and in assay [3] were 1.04 ± 0.05, 1.03 ± 0.099 and 1.01 ± 0.096, respectively. Also, the entries for the “TCF/Wnt firefly luciferase reporter signal” value in assay [4] and in assay [5] were 0.904 ± 0.1 and 1.004 ± 0.0078, respectively.
In the same order, the values of `O=C(O)CCCC[C@@H]1SC[C@@H]2NC(=O)N[C@@H]21` are 1.03 ± 0.063, 0.954 ± 0.04, 0.948 ± 0.0042, 0.982 ± 0.022 and 0.963 ± 0.0042.
For `CC1(C)[C@@H](OC(=O)CCC(=O)O)CC[C@]2(C)[C@H]3C(=O)C=C4[C@@H]5C[C@@](C)(C(=O)O)CC[C@]5(C)CC[C@@]4(C)[C@]3(C)CC[C@@H]12`, the cell viability in assay [1] was 1 ± 0.011; in assay [2], 1.02 ± 0.035; in assay [3], 1.06 ± 0.014. The “TCF/Wnt firefly luciferase reporter signal” value in assay [4] is 1.09; in assay [5], 1.01.
Regarding `C[C@]12CC[C@H]3C(=CCc4cc(O)ccc43)[C@@H]1CCC2=O`, the cell viability in assay [1] turned out to be 0.902 ± 0.086; in assay [2], 0.869 ± 0.16; in assay [3], 1.01 ± 0.031. Further, the “TCF/Wnt firefly luciferase reporter signal” value in assay [4] came to 1.07 ± 0.25; in assay [5] it was 0.98 ± 0.057.
In the same order, the values of `CC1=C(/C=C/C(C)=C/C=C/C(C)=C/CO)C(C)(C)CCC1` are 0.974 ± 0.079, 1.15 ± 0.042, 1.04 ± 0.042, 1.14 ± 0.042 and 1.04 ± 0.057.
Consider `COc1ccc(CCC(=O)c2c(O)cc(O[C@@H]3O[C@H](CO)[C@@H](O)[C@H](O)[C@H]3O[C@@H]3O[C@@H](C)[C@H](O)[C@@H](O)[C@H]3O)cc2O)cc1O`, for which the cell viability is 0.96 ± 0.085 in assay [1], 1.01 ± 0.024 in assay [2] and 0.975 ± 0.036 in assay [3]. The “TCF/Wnt firefly luciferase reporter signal” value in assay [4] is 0.945 ± 0.079; in assay [5], 1.04 ± 0.028.
For `CC(=O)C1=C(CO)C(=O)c2cccc(O)c2C1=O` [Bhimamycin E] the same measures were 1.05 ± 0.042, 1.04 ± 0.068, 0.9945 ± 0.0021, 0.983 ± 0.14 and 1.01.
In the same order, the values of `CC(C)(C)NCC(O)COc1cccc2c1CC(O)C(O)C2` (stereo not given) are 1.05 ± 0.11, 0.929 ± 0.015, 1.04 ± 0.028, 1.02 ± 0.15 and 0.996 ± 0.063.
In the same order, the values of `COc1cc(-c2coc3cc(OC)c(OC)c(OC)c3c2=O)cc(OC)c1OC` are 1.04 ± 0.08, 1.18 ± 0.14, 1.07 ± 0.064, 1.05 ± 0.1 and 1.1 ± 0.028.
In the case of `O=C1C(CC[S+]([O-])c2ccccc2)C(=O)N(c2ccccc2)N1c1ccccc1` (stereo not given), the figures for the cell viability in assay [1], in assay [2] and in assay [3] were 1.07 ± 0.028, 1.09 ± 0.064 and 1.035 ± 0.0071, respectively. Moreover, the “TCF/Wnt firefly luciferase reporter signal” value in assay [4] was determined as 0.857 ± 0.079; in assay [5] it was 0.885 ± 0.089.
